Test [1] can be described thus: qHTS RealTime-Glo MT Cell Viability Assay in HEK293 cells - 16 hour (AID 1224872). Also: nearly all actives have a fitted effect of over 50% in size. Also: potency is read from the fitted curve at half-maximal effect. A digest of the protocol: (§1)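 Assay medium contained NanoLuc luciferase plus cell-permeant prosubstrate, added with HEK293 cells at 600 cells/well. After 5 h at 37 C/5% CO2 compounds were added; plates stayed at 37 C for 40 h with serial luminescence reads.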
Test [2] is described as follows: qHTS RealTime-Glo MT Cell Viability Assay in HepG2 cells - 8 hour (AID 1224873). Also: nearly all actives have a fitted effect of over 55% in size. A digest of the protocol:
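HepG2 cells mixed with RealTime-Glo MT reagents (NanoLuc plus cell-permeant prosubstrate) were seeded at 600 cells/well, incubated 5 h at 37 C/5% CO2, then pinned with compounds in DMSO; nonlytic luminescence tracked viability during 40 h treatment.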

The nature of test [3]: A CellTox Green Cytotoxicity Assay to monitor cytotoxicity in HEK293 cells - 24 hour (AID 1224875). Also: nearly all actives have a fitted effect of over 45% in size. Also: potency is read from the fitted curve at half-maximal effect. A digest of the protocol:
(§2)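 Fluorescence intensity, read at 0, 8, 16, 24, 32 and 40 h of compound treatment, reflected dye binding to DNA of dead HEK293 cells; compounds (23 nL, DMSO) were added 5 h after plating cells with reagent.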

A short description of test [4]: qHTS RealTime-Glo MT Cell Viability Assay in HepG2 cells - 32 hour (AID 1224877). Also: nearly all actives have a fitted effect of over 55% in size. Also: potency is read from the fitted curve at half-maximal effect. A digest of the protocol:
(§3)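 qHTS, HepG2, 600 cells/well, RealTime-Glo (NanoLuc + prosubstrate) added with cells; 5 h preincubation; DMSO compound addition; 37 C; luminescence at 0/8/16/24/32/40 h.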

The nature of test [5]: A CellTox Green Cytotoxicity Assay to monitor cytotoxicity in HepG2 cells - 24 hour (AID 1224878). Also: nearly all actives have a fitted effect of over 45% in size. Also: potency is read from the fitted curve at half-maximal effect. A digest of the protocol: (§4)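 Using 1536-well format, dye-containing HepG2 suspension was seeded, allowed 5 h at 37 C/5% CO2, dosed by pintool with compounds, positive and negative controls, and imaged for fluorescence across 40 h.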
Test [6] is described as follows: A CellTox Green Cytotoxicity Assay to monitor cytotoxicity in HepG2 cells - 40 hour (AID 1224879). Also: nearly all actives have a fitted effect of over 40% in size. Also: potency is read from the fitted curve at half-maximal effect. A digest of the protocol: as §4
The nature of test [7]: qHTS RealTime-Glo MT Cell Viability Assay in HEK293 cells - 0 hour (AID 1224880). Also: nearly all actives have a fitted effect of over 45% in size. Also: potency is read from the fitted curve at half-maximal effect. A digest of the protocol: (§5)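 Viable HEK293 cells reduce a cell-permeant prosubstrate; the product diffuses out and is consumed by NanoLuc in the medium to give light. Compounds went in after a 5 h incubation and plates were read over the treatment course.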
A short description of test [8]: A CellTox Green Cytotoxicity Assay to monitor cytotoxicity in HEK293 cells - 32 hour (AID 1224881). Also: nearly all actives have a fitted effect of over 40% in size. Also: potency is read from the fitted curve at half-maximal effect. A digest of the protocol:
as §2

Test [9] can be described thus: A CellTox Green Cytotoxicity Assay to monitor cytotoxicity in HepG2 cells - 0 hour (AID 1224882). Also: nearly all actives have a fitted effect of over 35% in size. A digest of the protocol: as §4
Test [10] in a line: A CellTox Green Cytotoxicity Assay to monitor cytotoxicity in HepG2 cells - 32 hour (AID 1224883). Also: nearly all actives have a fitted effect of over 50% in size. Also: potency is read from the fitted curve at half-maximal effect. A digest of the protocol:
as §4

Test [11] is described as follows: A CellTox Green Cytotoxicity Assay to monitor cytotoxicity in HEK293 cells - 8 hour (AID 1224884). Also: nearly all actives have a fitted effect of over 35% in size. A digest of the protocol: as §2
The nature of test [12]: qHTS RealTime-Glo MT Cell Viability Assay in HepG2 cells - 16 hour (AID 1224885). Also: nearly all actives have a fitted effect of over 50% in size. A digest of the protocol:
as §3

Test [13] can be described thus: qHTS RealTime-Glo MT Cell Viability Assay in HEK293 cells - 8 hour (AID 1224887). Also: nearly all actives have a fitted effect of over 50% in size. Also: potency is read from the fitted curve at half-maximal effect. A digest of the protocol: as §5
Test [14] can be described thus: A CellTox Green Cytotoxicity Assay to monitor cytotoxicity in HEK293 cells - 16 hour (AID 1224888). Also: nearly all actives have a fitted effect of over 35% in size. Also: potency is read from the fitted curve at half-maximal effect. A digest of the protocol: as §2
A short description of test [15]: qHTS RealTime-Glo MT Cell Viability Assay in HepG2 cells - 0 hour (AID 1224889). Also: nearly all actives have a fitted effect of over 50% in size. Also: potency is read from the fitted curve at half-maximal effect. A digest of the protocol: as §3
The nature of test [16]: A CellTox Green Cytotoxicity Assay to monitor cytotoxicity in HepG2 cells - 8 hour (AID 1224890). Also: nearly all actives have a fitted effect of over 45% in size. Also: potency is read from the fitted curve at half-maximal effect. A digest of the protocol:
as §4

The nature of test [17]: qHTS RealTime-Glo MT Cell Viability Assay in HEK293 cells - 40 hour (AID 1224874). Also: nearly all actives have a fitted effect of over 50% in size. Also: potency is read from the fitted curve at half-maximal effect. The note with it: RealTime-Glo luminescence; max response: hits give low values. A digest of the protocol: as §5
Test [18] in a line: A CellTox Green Cytotoxicity Assay to monitor cytotoxicity in HepG2 cells - 16 hour (AID 1224876). Also: nearly all actives have a fitted effect of over 45% in size. Also: potency is read from the fitted curve at half-maximal effect. A digest of the protocol:
as §4

Test [19] in a line: qHTS RealTime-Glo MT Cell Viability Assay in HEK293 cells - 24 hour (AID 1224886). Also: nearly all actives have a fitted effect of over 50% in size. Also: potency is read from the fitted curve at half-maximal effect. A digest of the protocol: as §1

Unmarked numbers belong to inactive results. Records with an inconclusive call do not appear. Active and inactive are the calls of the source. Calls follow the shape of the dose curve; as a rule, active = well fitted curve in the direction sought with a large enough effect in the repeat runs; inconclusive = weak or mixed curves; inactive = no such curve, though single readings can be large; an effect the other way counts as inactive or inconclusive.
% is scaled to controls: 0 for no effect and ±100 for the full control effect.

Take `Cc1ccc(-c2ccccc2)cc1`: the Potency entry in test [1], in test [2], in test [3], in [4], in test [7] and in test [8] was “inactive” in each case. The Potency entry in [9], in [11], in test [12], in test [13], in [14] and in test [15] was “inactive” in each case. The Potency in test [5] was 43.6 µM (active); in [6], 43.6 µM (active); in [10], 43.6 µM (active); in test [16], 49 µM (active).
For the molecule `C=CC(=O)OCCOC(=O)C=C`, the Potency in [17] was 49 µM (active); in test [19], 43.6 µM (active). The Potency entry in test [3], in test [18], in test [4], in test [5], in test [6] and in test [7] was “inactive” throughout. Also, the Potency entry in test [9], in test [10], in test [11], in [12], in [13] and in [14] was “inactive” throughout. Moreover, the Potency entry in [15] and in test [16] was “inactive” each time.
As to `Cl[Si](Cl)(c1ccccc1)c1ccccc1`, the Potency result in [1], in [2], in test [18], in test [4], in test [5] and in [6] was “inactive” throughout. The Potency entry in [7], in test [9], in [10], in [12], in test [19] and in test [13] was “inactive” each time. For the same molecule, the Potency entry in test [15] and in test [16] was “inactive” in each case. Besides, the max response in [17] was -3.91%.
Consider `CC(C)=CCNc1ncnc2c1ncn2[C@@H]1O[C@H](CO)[C@@H](O)[C@H]1O`, for which the Potency result in [1], in test [2], in test [3], in test [4], in test [7] and in test [8] was “inactive” in each case. For the same molecule, the Potency result in test [11], in test [12], in test [19], in test [13], in test [14] and in test [15] was “inactive” throughout.
For the molecule `CCCCCC(C)OC(=O)COc1ccc(Cl)c2cccnc12` (centres undefined), the max response in test [17] was -19.2%. Besides, the Potency result in test [3], in test [18], in test [4], in test [7], in [9] and in [11] was “inactive” in each case. Moreover, the Potency result in [14], in test [15] and in test [16] was “inactive” throughout.
For `CNC(=O)c1ccccc1Sc1ccc2c(/C=C/c3ccccn3)n[nH]c2c1`, the Potency in test [17] was 8.49 µM (active); in test [19], 7.56 µM (active). The Potency result in test [3], in test [4], in [5], in [6], in test [8] and in test [9] was “inactive” each time. The Potency entry in test [10], in test [11], in test [14] and in test [16] was “inactive” throughout.
`Cc1ccc(O)c(O)c1`: the Potency entry in test [18], in test [4], in test [5], in [7], in test [9] and in test [10] was “inactive” throughout. Moreover, the Potency result in [12], in test [15] and in test [16] was “inactive” each time.
Regarding `CCCC(=O)OCOC(=O)C1=C(C)NC(C)=C(C(=O)OC)C1c1cccc(Cl)c1Cl` (centres undefined), the Potency entry in test [1], in test [3], in test [18], in test [4], in test [5] and in [6] was “inactive” throughout. The Potency result in test [8], in test [9], in test [10], in [11], in test [12] and in [19] was “inactive” in each case. Besides, the Potency entry in test [13], in test [14] and in [16] was “inactive” throughout. Further, the max response in [17] is 2.11%. Also, the Potency in [7] is 9.52 µM (active); in test [15], 10.7 µM (active).
Consider `CCCCCCCCCCCCOC(=O)c1ccc(O)cc1`, for which the Potency in test [1] is 44 µM (active). Further, the Potency result in test [3], in test [18], in test [4], in [5], in test [6] and in test [7] was “inactive” throughout. For the same molecule, the Potency result in [8], in test [9], in test [10], in test [11], in [12] and in test [14] was “inactive” in each case. The Potency result in test [15] and in test [16] was “inactive” in each case.
Regarding `Cc1cc(=O)oc2cc(O)cc(O)c12`, the Potency entry in test [1], in test [18], in [4], in test [5], in [6] and in [7] was “inactive” in each case. Also, the Potency result in test [9], in test [10], in test [11], in test [12], in test [19] and in test [13] was “inactive” in each case. For the same molecule, the Potency result in test [15] and in test [16] was “inactive” each time. In addition, the max response in [17] is -8.17%.
For `CCOC(=O)c1ccc(C2CCC(NC[C@H](O)COc3ccc(O)c(NS(C)(=O)=O)c3)CC2)cc1` (some centres undefined), the Potency in test [1] was 20.2 µM (active); in [17], 20.2 µM (active); in [4], 45.2 µM (active); in test [5], 50.7 µM (active); in test [6] it was 45.2 µM (active); in test [10] it was 45.2 µM (active). Besides, the Potency in test [19] and in test [13] was 20.2 µM (active) in each case. In addition, the Potency result in test [7], in test [9], in [11], in [14] and in [16] was “inactive” throughout.
Take `C/C=C/C=C/COC(=O)C(C)C`: the Potency entry in test [2], in test [3], in test [18], in test [7], in test [9] and in test [11] was “inactive” each time. Moreover, the Potency entry in [12], in test [14], in test [15] and in test [16] was “inactive” each time. In addition, the Potency was 43.6 µM (active) in [6] and 38.9 µM (active) in test [10].
As for `OCCN1CCN(CCCN2c3ccccc3Sc3ccc(C(F)(F)F)cc32)CC1`, the Potency was 23.9 µM (active) in test [17]; 26.8 µM (active) in [5]; 26.8 µM (active) in [6]; 26.8 µM (active) in test [10]; 23.9 µM (active) in [19]; 26.8 µM (active) in test [14]. Further, the Potency entry in test [9], in test [11] and in [15] was “inactive” in each case.
With `Nc1nc(-c2ccccc2)cs1`, the Potency entry in test [1], in test [2], in [3], in test [18], in test [4] and in test [5] was “inactive” throughout. Moreover, the Potency result in test [6], in test [7], in test [9], in test [10], in test [11] and in [12] was “inactive” throughout. In addition, the Potency result in test [19], in test [13], in test [14], in test [15] and in test [16] was “inactive” throughout.
For the molecule `CC(C)(C)c1csc(-c2cc3cc(OCc4ccccc4CC(=O)O)ccc3o2)n1`, the Potency in test [17] is 38.9 µM (active); in test [3], 54.9 µM (active); in test [18], 54.9 µM (active); in test [5], 54.9 µM (active); in test [6], 54.9 µM (active); in [8], 54.9 µM (active). Also, the Potency in test [10] is 54.9 µM (active). In addition, the Potency result in [4], in test [7], in test [9], in test [11] and in test [15] was “inactive” in each case.
Turning to `CC(C)=CCC1=C(O)c2ccccc2C(=O)C1=O`, in test [17], the Potency was 24.4 µM (active). Besides, the Potency entry in test [3], in [18], in test [4], in test [5], in [6] and in test [7] was “inactive” throughout. Also, the Potency result in [9], in [10], in test [11], in test [12], in test [14] and in [15] was “inactive” each time. Besides, the Potency entry in test [16] was “inactive”.
In the case of `CN(C)[C@@H](CCOc1cccc2ccccc12)c1ccccc1`, the Potency entry in test [7], in test [9], in test [11] and in [15] was “inactive” in each case.

The record behind these values is PubChem BioAssay (Tox21).
